Measurements reported in PubChem BioAssay (Tox21).
Inconclusive results are not listed. The source made the active and inactive calls. Unless noted, calls come from the whole dose curve; as a rule, active = well fitted curve in the direction sought with a large enough effect in the repeat runs; inconclusive = weak or mixed curves; inactive = no such curve, though single readings can be large; an effect the other way counts as inactive or inconclusive. Where a SMILES comes first, the peptide text is derived from it.

Key:
[1] = qHTS RealTime-Glo MT Cell Viability Assay in HEK293 cells - 8 hour (AID 1224887); note: top concentration of the series differs between compounds; nearly all actives have a fitted effect of over 50% in size
Outline: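 Luminescence readout at each listed time point; HEK293, 600 cells/well, RealTime-Glo MT reagent added with cells; compounds pinned (23 nL in DMSO) after 5 h at 37 C; continuous culture at 37 C.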

[2] = A CellTox Green Cytotoxicity Assay to monitor cytotoxicity in HEK293 cells - 16 hour (AID 1224888); note: nearly all actives have a fitted effect of over 35% in size
Outline: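 Read-out: fluorescence of a cell-impermeant cyanine dye staining DNA of dead cells, proportional to cytotoxicity. HEK293, 600 cells/well with reagent, compound (23 nL DMSO) added after 5 h; reads at 0, 8, 16, 24, 32, 40 h.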

[3] = qHTS RealTime-Glo MT Cell Viability Assay in HepG2 cells - 0 hour (AID 1224889); note: nearly all actives have a fitted effect of over 50% in size
Outline: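 HepG2 cells were seeded at 600 cells/well together with NanoLuc luciferase and a cell-permeant prosubstrate, preincubated 5 h at 37 C/5% CO2, then pin-dosed with compounds in DMSO. Nonlytic luminescence from viable cells was read at each time point.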

[4] = A CellTox Green Cytotoxicity Assay to monitor cytotoxicity in HepG2 cells - 8 hour (AID 1224890); note: nearly all actives have a fitted effect of over 45% in size
Outline: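 HepG2, 600 cells/well premixed w/ CellTox Green; 5 h settle, 37 C/5% CO2; pintool cpd add (DMSO); 37 C, 40 h; fluorescence read at 0, 8, 16, 24, 32, 40 h.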

[5] = qHTS assay to identify small molecule antagonists of the estrogen receptor alpha (ER-alpha) signaling pathway using the BG1 cell line in the presence of 0.1 nM 17-beta-estradiol - cell viability counter screen (AID 1259241); note: nearly all actives have a fitted effect of over 40% in size
Outline: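 In this screen, hormone-deprived VM7Luc4E2 cells were seeded at 4,000 per well, dosed with compound and 0.1 nM estradiol final, and incubated 22 hr at 37C and 5% CO2; fluorogenic live-cell protease signal reported viability.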

[6] = qHTS assay to identify small molecule antagonists of the androgen receptor (AR) signaling pathway using the MDA cell line in the presence of 0.5 nM R1881 - cell viability counter screen (AID 1259242); note: nearly all actives have a fitted effect of over 45% in size
Outline: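 Live-cell protease fluorescence, CellTiter-Fluor, 30 min at 37C. Cells: MDA-kb2, 3,000/well, preincubated 5 hr. Compounds plus 0.5 nM R1881 final, 16 hr, 37C, 0% CO2.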

[7] = target: Androgen receptor (Homo sapiens) (UniProt P10275); assay: qHTS assay to identify small molecule antagonists of the androgen receptor (AR) signaling pathway using the MDA cell line in the presence of 0.5 nM R1881 (AID 1259243); note: nearly all actives have a fitted effect of over 50% in size
Androgen receptor (Homo sapiens), sequence (P10275 whole entry, looked up): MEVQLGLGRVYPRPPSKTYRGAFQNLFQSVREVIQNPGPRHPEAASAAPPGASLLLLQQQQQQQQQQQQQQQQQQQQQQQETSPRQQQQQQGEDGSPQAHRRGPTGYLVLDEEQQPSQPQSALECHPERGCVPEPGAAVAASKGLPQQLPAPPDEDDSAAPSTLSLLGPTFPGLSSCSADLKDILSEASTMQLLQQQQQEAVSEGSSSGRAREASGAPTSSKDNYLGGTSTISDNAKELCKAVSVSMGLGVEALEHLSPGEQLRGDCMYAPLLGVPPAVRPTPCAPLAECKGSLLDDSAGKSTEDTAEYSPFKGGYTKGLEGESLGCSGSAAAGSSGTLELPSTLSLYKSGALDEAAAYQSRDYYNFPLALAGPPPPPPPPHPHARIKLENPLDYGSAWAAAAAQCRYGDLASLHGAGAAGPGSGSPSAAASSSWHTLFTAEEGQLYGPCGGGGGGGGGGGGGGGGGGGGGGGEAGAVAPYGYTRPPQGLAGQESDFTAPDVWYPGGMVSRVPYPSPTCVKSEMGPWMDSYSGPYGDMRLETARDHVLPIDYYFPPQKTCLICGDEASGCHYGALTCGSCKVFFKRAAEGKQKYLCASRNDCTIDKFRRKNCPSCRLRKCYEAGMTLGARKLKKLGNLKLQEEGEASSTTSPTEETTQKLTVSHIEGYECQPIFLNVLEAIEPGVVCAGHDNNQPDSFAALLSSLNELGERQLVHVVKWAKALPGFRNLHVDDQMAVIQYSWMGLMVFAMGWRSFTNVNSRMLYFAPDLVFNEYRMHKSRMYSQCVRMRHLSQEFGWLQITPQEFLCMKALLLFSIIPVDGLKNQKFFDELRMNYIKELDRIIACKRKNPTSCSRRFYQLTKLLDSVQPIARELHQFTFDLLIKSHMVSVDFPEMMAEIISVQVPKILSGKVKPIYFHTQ
Outline: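 MDA-kb2, MMTV-luc (AR/GR elements); 3,000 cells/well; cpd + 0.5 nM R1881 final; 16 hr 37C, 0% CO2; ONE-Glo 30 min RT; luminescence.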

[8] = target: Estrogen receptor (Homo sapiens) (UniProt P03372); assay: qHTS assay to identify small molecule antagonists of the estrogen receptor alpha (ER-alpha) signaling pathway using the BG1 cell line in the presence of 0.1 nM 17-beta-estradiol (AID 1259244); note: nearly all actives have a fitted effect of over 50% in size
Estrogen receptor (Homo sapiens), sequence (P03372 whole entry, looked up): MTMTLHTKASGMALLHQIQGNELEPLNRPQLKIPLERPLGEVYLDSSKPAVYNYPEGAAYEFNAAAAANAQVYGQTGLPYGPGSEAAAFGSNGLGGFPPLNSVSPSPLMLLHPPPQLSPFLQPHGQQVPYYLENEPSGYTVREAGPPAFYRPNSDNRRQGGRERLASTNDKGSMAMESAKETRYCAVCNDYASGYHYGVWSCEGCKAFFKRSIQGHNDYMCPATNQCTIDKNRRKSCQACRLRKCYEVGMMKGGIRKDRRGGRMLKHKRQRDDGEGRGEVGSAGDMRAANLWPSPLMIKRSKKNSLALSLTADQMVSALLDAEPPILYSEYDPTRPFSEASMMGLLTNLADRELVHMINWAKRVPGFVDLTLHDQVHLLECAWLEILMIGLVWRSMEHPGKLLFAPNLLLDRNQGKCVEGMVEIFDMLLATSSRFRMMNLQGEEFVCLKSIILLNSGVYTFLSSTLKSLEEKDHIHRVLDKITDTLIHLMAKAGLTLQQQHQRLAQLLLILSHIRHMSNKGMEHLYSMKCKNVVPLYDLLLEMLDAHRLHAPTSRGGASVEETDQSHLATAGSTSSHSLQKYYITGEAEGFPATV
Outline: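 Luminescence after ONE-Glo (30 min, room temperature) measured ERE-luciferase activity in VM7Luc4E2 cells treated 22 h with compound and 0.1 nM final 17beta-estradiol as stimulator.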

[9] = qHTS assay to identify small molecule HDAC inhibitors (AID 1259364);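 note: wild-type HCT-116 cells with endogenous class I/II HDAC activity; top concentration of the series differs between compounds; nearly all actives have a fitted effect of over 45% in size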
Outline: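 HCT-116 (wild type), 1,500 cells/well, overnight; compound 2 hr 37C 5% CO2; HDAC-Glo I/II reagent 30 min RT; luminescence readout.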

[10] = qHTS assay to identify small molecule HDAC inhibitors - cell viability counter screen (AID 1259365)
Outline: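 Measured quantity is CellTiter-Glo luminescence from wild-type HCT-116 cells after compound incubation of 2hr at 37C, 5% CO2; reagent developed 30min at room temperature.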

[11] = qHTS assay to identify small molecule agonists of the sonic hedgehog signaling (Shh) pathway - cell viability counter screen (AID 1259366); note: nearly all actives have a fitted effect of over 50% in size
Outline: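 In quantitative high-throughput format, 3T3 Gli1-Luc cells were exposed to compounds for 24hr and multiplexed for viability using CellTiter-Fluor, incubated 1hr at 37C before the fluorescence read.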

[12] = qHTS assay to identify small molecule antagonists of the sonic hedgehog signaling (Shh) pathway - cell viability counter screen (AID 1259367); note: nearly all actives have a fitted effect of over 55% in size
Outline: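 Cytotoxicity was assessed in parallel with Shh reporter activity by measuring live-cell protease fluorescence (CellTiter-Fluor) in NIH/3T3 cells stably carrying Gli1-Luc, treated with compound under conditioned medium stimulation for 23 hr plus 1 hr reagent incubation.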

[13] = qHTS assay to identify small molecule agonists of the sonic hedgehog signaling (Shh) pathway (AID 1259368; calls by dose curve;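 note: NIH/3T3-derived 3T3Gli1-Luc cells carrying a stable Gli1-driven firefly luciferase reporter; series mostly up to about 92 µM; nearly all actives have a fitted effect of over 15% in size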)
Outline: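 Read-out: firefly luciferase luminescence from a Gli1 response element reporter stably integrated in NIH/3T3-derived 3T3Gli1-Luc cells, measured 30 min at room temperature after reagent addition. Compound exposure lasted 24 hr at 37 C, 5% CO2.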

[14] = qHTS assay to identify small molecule antagonists of the sonic hedgehog signaling (Shh) pathway (AID 1259369; calls by dose curve; note: nearly all actives have a fitted effect of over 45% in size)
Outline: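 Luminescence readout: firefly Luc under Gli1 response element in 3T3Gli1-Luc cells (NIH/3T3 clone). Antagonist mode, stimulation by conditioned medium; compound exposure 24hr at 37 C, 5% CO2.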

[15] = target: Estrogen receptor beta (Homo sapiens) (UniProt Q92731); assay: qHTS assay to identify small molecule agonists of the estrogen receptor beta (ER-beta) signaling pathway (AID 1259377; active = well fitted activation curve with a large enough effect in the signal ratio in the repeat runs, not every such curve was filed as active; the % refers to the signal ratio)
Estrogen receptor beta (Homo sapiens), sequence (Q92731 whole entry, looked up): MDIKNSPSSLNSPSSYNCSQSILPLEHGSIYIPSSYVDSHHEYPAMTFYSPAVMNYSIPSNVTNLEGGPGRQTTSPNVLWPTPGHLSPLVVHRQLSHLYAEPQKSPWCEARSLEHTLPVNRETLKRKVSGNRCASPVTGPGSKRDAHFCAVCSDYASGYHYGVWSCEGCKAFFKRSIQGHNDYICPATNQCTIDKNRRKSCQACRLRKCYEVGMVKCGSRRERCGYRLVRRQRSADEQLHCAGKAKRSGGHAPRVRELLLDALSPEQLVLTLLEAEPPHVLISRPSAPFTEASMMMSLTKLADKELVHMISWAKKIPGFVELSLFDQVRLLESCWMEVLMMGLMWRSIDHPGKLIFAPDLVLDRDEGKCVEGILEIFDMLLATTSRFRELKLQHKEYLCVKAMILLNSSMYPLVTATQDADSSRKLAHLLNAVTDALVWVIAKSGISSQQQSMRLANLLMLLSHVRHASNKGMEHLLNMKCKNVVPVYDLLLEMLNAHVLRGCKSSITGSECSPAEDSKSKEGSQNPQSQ
Outline: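 Reporter cells (HEK293T, ER-beta-UAS-bla) receive compounds or DMSO after a 6 hr pre-incubation. They then incubate 16 hr at 37C/5% CO2, and fluorescence from LiveBLAzer B/G substrate is measured after 2 hours at room temperature.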

[16] = target: Estrogen receptor beta (Homo sapiens) (UniProt Q92731); assay: qHTS assay to identify small molecule antagonists of the estrogen receptor beta (ER-beta) signaling pathway (AID 1259378; active = well fitted inhibition curve with a large enough effect in the signal ratio in the repeat runs, not every such curve was filed as active; the % refers to the signal ratio)
Outline: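 ER-beta-UAS-bla HEK293T (GripTite) cells in 2% charcoal-stripped FBS medium were preincubated 6 hr at 37C, dosed with compound, then stimulated with 1 nM E2 (final) for 16 hr; beta-lactamase reporter read by B/G FRET fluorescence after 2 hr substrate loading.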

[17] = qHTS assay to identify small molecule agonists of the androgen receptor (AR) signaling pathway in the presence of an antagonist - cell viability counter screen (AID 1259379);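 note: MDA-kb2 human breast cancer cells carrying an MMTV luciferase reporter; series mostly up to about 92 µM; nearly all actives have a fitted effect of over 25% in size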
Outline: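 Viability counter screen: CellTiter-Fluor fluorescence, measured in the same wells as the luciferase read-out. MDA-kb2 cells, 3,000/well, with nilutamide at 3.0uM final and compounds at 15 concentrations, 16 hr at 37C, 0% CO2.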

[18] = qHTS assay to identify small molecule agonists of the estrogen receptor beta (ER-beta) signaling pathway - cell viability counter screen (AID 1259380); note: nearly all actives have a fitted effect of over 30% in size
Outline: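 Luminescence read-out (CellTiter-Glo, 30 min, room temp) taken in the same wells as the beta-lactamase reporter assay; ER-beta-UAS-bla HEK293T cells exposed to DMSO-dissolved compounds for 16 hr at 37C in 2% charcoal-stripped FBS medium.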

[19] = target: Androgen receptor (Homo sapiens) (UniProt P10275); assay: qHTS assay to identify small molecule agonists of the androgen receptor (AR) signaling pathway in the presence of an antagonist (AID 1259381; calls by dose curve; note: nearly all actives have a fitted effect of over 15% in size)
Outline: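 Luciferase read-out (ONE-Glo, 30min room temperature) in MDA-kb2 MMTV-reporter cells; agonist mode run in presence of AR antagonist nilutamide, 3.0uM final. Compounds tested as 15-point series, 16hr exposure at 37C, 0% CO2.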

[20] = qHTS assay to identify small molecule phospholipidosis (PLD) inducers (AID 1259344; active = well fitted curve in the direction sought with a large enough effect; an effect the other way counts as inactive or inconclusive)
Outline: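 Cells (HepG2, 900 per well) attach for 4 h, receive LipidTOX Red and compound together, incubate 24 h at 37 C, are fixed 30 min with paraformaldehyde/Hoechst, then imaged at one site per well.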
% is set by controls: 0 for no effect and ±100 for the full control effect.

COC(=O)c1cc(Cl)cc(Cl)c1
inactive: Potency [1] | Potency [2] | Potency [3] | Potency [4] | outcome [5] | outcome [6] | Potency [7] | outcome [8] | Potency [9] | outcome [10] | outcome [11] | outcome [12] | outcome [13] | Potency [14] | Potency [15] | Potency [16] | outcome [17] | outcome [18] | outcome [19]

CC(=O)N[C@@H](CO)C(=O)N[C@@H](CC(=O)O)C(=O)N[C@@H](CCCCN)C(=O)N1CCC[C@H]1C(=O)O (Ac-SDKP-OH)
inactive: Potency [1] | Potency [2] | Potency [3] | Potency [4] | outcome [5] | outcome [6] | Potency [7] | outcome [10] | outcome [11] | outcome [12] | outcome [13] | Potency [14] | Potency [16] | outcome [17] | outcome [19]

O=C(O)CSCC(=O)NC1CCSC1=O (stereo not drawn)
inactive: Potency [1] | Potency [2] | Potency [3] | Potency [4] | outcome [5] | outcome [6] | Potency [7] | PLD induction [20] 5.58% [at 7.66 µM] | Potency [9] | outcome [10] | outcome [11] | outcome [12] | outcome [13] | Potency [14] | Potency [15] | Potency [16] | outcome [17] | outcome [18] | outcome [19]

CC1(C)CC(OC(=O)CCCCCCCCC(=O)OC2CC(C)(C)NC(C)(C)C2)CC(C)(C)N1
inactive: activity change, negative = cytotoxicity [1] 1.91% [at 15.8 µM] | activity change [2] -6.19% [at 15.8 µM, stronger effect = higher value] | activity change, negative = cytotoxicity [3] 5.75% [at 15.8 µM] | cytotoxicity increase [4] -0.141% [at 15.8 µM] | activity change, negative = cytotoxicity [5] -0.502% [at 19 µM] | viability change, negative = cytotoxic [6] 0.781% [at 19 µM] | activity change, negative = inhibition [8] -2.8% [at 19 µM] | activity change, negative = inhibition [9] 6.2% [at 19 µM] | activity change, negative = cytotoxicity [10] -7.5% [at 19 µM] | viability change, negative = cytotoxic [11] -15.1% [at 19 µM] | viability change, negative = cytotoxic [12] -5.84% [at 19 µM] | activity change [13] 0.253% [at 18.9 µM] | activity change, negative = inhibition [14] -29.1% [at 19 µM] | activation [15] -4.04% [at 19 µM] | activity, negative = inhibition [16] -12.7% [at 19 µM] | activity change, negative = cytotoxicity [17] 0.897% [at 19 µM]

N[C@@H](CSCCCO)C(=O)O
inactive: activity change, negative = cytotoxicity [1] -0.319% [at 15.8 µM] | activity change [2] 3.31% [at 15.8 µM, stronger effect = higher value] | activity change, negative = cytotoxicity [3] -0.41% [at 15.8 µM] | cytotoxicity increase [4] -14.5% [at 15.8 µM] | activity change, negative = cytotoxicity [5] -2.4% [at 19 µM] | viability change, negative = cytotoxic [6] 2.53% [at 19 µM] | activity, negative = inhibition [7] -8.92% [at 19 µM] | activity change, negative = inhibition [8] -4.57% [at 19 µM] | outcome [20] | activity change, negative = inhibition [9] -2.63% [at 19 µM] | activity change, negative = cytotoxicity [10] -0.57% [at 19 µM] | viability change, negative = cytotoxic [11] -0.254% [at 19 µM] | viability change, negative = cytotoxic [12] 1.48% [at 19 µM] | activity change [13] 0.782% [at 18.9 µM] | activation [15] -2.61% [at 19 µM] | activity, negative = inhibition [16] 0.481% [at 19 µM] | activity change, negative = cytotoxicity [17] -1.46% [at 19 µM] | activity change, negative = cytotoxicity [18] 7.76% [at 19 µM] | activation [19] -0.115% [at 19 µM]

CC(C)NC(=O)c1ccc(C=O)cc1
inactive: Potency [1] | Potency [2] | Potency [3] | Potency [4] | outcome [5] | outcome [6] | Potency [7] | outcome [8] | Potency [9] | outcome [10] | outcome [11] | outcome [12] | outcome [13] | Potency [14] | Potency [15] | Potency [16] | outcome [17] | outcome [18] | outcome [19]

O=C1NC(c2ccccc2)(c2ccccc2)C(=O)N1COP(=O)(O)O
inactive: Potency [1] | Potency [2] | Potency [3] | Potency [4] | outcome [5] | outcome [6] | Potency [7] | Potency [9] | outcome [10] | outcome [11] | outcome [12] | outcome [13] | Potency [14] | outcome [17] | outcome [18] | outcome [19]
